Hits are enriched below; roughly 8% of the tested compounds scored in any of these assays.
SW480 rereplic: DNA re-replication induction in SW480 cells; Potency, µM (top dose mostly 46.1 µM), for inactives: top-dose re-replication activation, actives largely listed as activators; SW480 DNA re-replication, Hoechst DNA content imaging, 48 h; 340,000 compounds, 1.8% hits; also: % of control where 0% means no effect; nearly all actives have a fitted effect of over 55% in size
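DNA re-replication was detected as more nuclei of elevated Hoechst intensity after 48 hr exposure to compound (23 nL pinned per well of 250 cells).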
KB-3-1 tox: KB-3-1 parental cell cytotoxicity; KB-3-1 viability, CellTiter-Glo ATP luminescence, 72 h; Potency, µM (titrated, usually from 46.1 µM), hits mostly cytotoxic; 400,000 compounds, 1.4% hits; AID 1347075; also: % is scaled to controls: 0 for no effect and ±100 for the full control effect; nearly all actives have a fitted effect of over 60% in size
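Cells are dispensed, compounds pinned in, plates held at 37 °C for 72 h, then CellTiter-Glo is added and luminescence read after 10 minutes. Cell line: parental KB-3-1 in phenol-red-free DMEM, 10% FBS.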
KB-V1 MDR tox: KB-V1 MDR subline cytotoxicity. 400,000 compounds, 3.4% hits. KB-V1 MDR cells viability, CellTiter-Glo, 72 h. Potency, µM (titrated, usually from 46.1 µM), hits mostly cytotoxic. AID 1347076; also: % is scaled to controls: 0 for no effect and ±100 for the full control effect; nearly all actives have a fitted effect of over 60% in size
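Following 72 h at 37 degrees C with compound, KB-V1 cell viability was read by CellTiter-Glo luminescence, medium being phenol-red-free DMEM plus 10% FBS; concentration-response parameters came from normalized, curve-fitted qHTS data.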
MCF10A rereplic: DNA re-replication induction in MCF 10a cells. Potency, µM (top dose mostly 46.1 µM), for the others: at the highest dose activity, positive = re-replication, most hits filed as activators. AID 624296. 350,000 compounds, 2.9% hits. MCF 10A DNA re-replication, Hoechst nuclear intensity, 48 h; also: % of control where 0% means no effect; nearly all actives have a fitted effect of over 50% in size
HT1080 IDH1KD tx: toxicity to HT-1080 IDH1 knockdown cells (counter line) | HT-1080 IDH1 knockdown viability, ATP luminescence, 48 h | Potency, µM (titrated, usually from 46.1 µM), without a hit: at the highest dose activity, negative = toxicity, actives largely listed as cytotoxic | 360,000 compounds, 2% hits | AID 686971;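 also: 0% = DMSO wells and -100% = cell-free medium wells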
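IDH1KD HT-1080 cells, 750/well, RPMI + 5% FBS; compound pinned after 2 h settling; 48 h, 37 °C; CellTiter-Glo luminescence; % activity normalised to DMSO and no-cell wells; curves fitted, classed by r2 and efficacy.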
HT1080NT lethal: kills 2HG-producing HT-1080-NT fibrosarcoma cells | HT-1080-NT fibrosarcoma viability, CellTiter-Glo ATP luminescence, 48 h | Potency, µM (top dose mostly 46.1 µM), for the others: at the highest dose activity, negative = less viability, actives largely listed as cytotoxic | 360,000 compounds, 1.6% hits | AID 686970;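 also: NT is the 2HG producing partner of a matched IDH1 knockdown line; 0% = DMSO-treated cells and -100% = media-only wells without cells; nearly all actives have a fitted effect of over 55% in size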
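Toxicity toward the 2HG-producing NT line was scored as %Activity, normalised to DMSO and no-cell wells, from CellTiter-Glo luminescence after 48 hours' treatment.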
* = called active by the depositor; i = inactive; ? = inconclusive; . = no result given; [ ] = another dose, or the depositor's remark. Calls follow the shape of the dose curve; as a rule, active = well fitted curve in the direction sought with a large enough effect; inconclusive = small, poorly fitted or top-dose-only effect, or another doubt; inactive = no such curve, though single readings can be large; an effect the other way counts as inactive or inconclusive. Potency is read from the fitted curve at half-maximal effect.

SMILES	SW480 rereplic	KB-3-1 tox	KB-V1 MDR tox	MCF10A rereplic	HT1080 IDH1KD tx	HT1080NT lethal
COCCn1c(SCCCC(=O)c2ccc(Br)cc2)nnc1-c1ccncc1	1%	10µM*	2.6µM*	18%	-18%	-4%
COc1ccc(C2Nc3ccccc3C(=O)N2O)cc1OC (stereo not given)	?	i	15µM*	-1%	10%	1%
COc1ccc2nc(SCC(=O)NCC3CCCO3)c(C#N)cc2c1 (stereo not given)	-4%	i	?	23µM*	-3%	-6%
c1ccc(-c2nc(NCc3ccco3)c3ccccc3n2)nc1	5.8µM*	5.8µM*	?	?	?	-23%
COCCN=C1N[C@@H](c2ccc(Br)cc2)C(C(=O)OC)=C(C)N1Cc1ccccc1	3%	i	i	-22%	-29%	23µM*
CC(/C=C/c1ccc(C)o1)=C\C(=O)O	9%	i	i	23µM*	-4%	5%
CCCCN1CC(c2nc3ccccc3n2CCCCOc2cc(C)cc(C)c2)CC1=O (stereo not given)	.	i	i	.	.	.
CC1CCN(C(=O)Cn2c(SCC(=O)Nc3nccs3)nc3ccccc32)CC1	1%	i	4.6µM*	16%	-3%	-4%
CN(C)CC/C=C1/c2ccccc2Sc2c(O)cc(Cl)cc21	?	?	15µM*	27%	23µM*	?
COc1ccc(-c2[nH]ncc2N=Nc2cc(C)cc(C)c2)cc1	?	?	?	?	21µM*	18µM*
Cc1[nH]c2ccc(F)cc2c1CCN(Cc1cccnc1)C(=S)Nc1cccc(F)c1	20%	i	i	?	-23%	?
CCOCCc1nn2c(=O)cc(COC(=O)COc3ccccc3Cl)nc2s1	.	i	i	.	.	.
CC(C)N(c1ccc(C=O)cc1)C(C)C	.	i	i	.	.	.
O=[N+]([O-])c1ccc(S(=O)(=O)c2cccc(C(F)(F)F)c2)nc1	4.1µM*	?	?	5.2µM*	7.3µM*	10µM*
COc1ccc(CCC(=O)Nc2cc(Cl)ccc2OC)cc1	?	i	21µM*	?	-11%	-24%
COc1ccc(S(=O)(=O)N(CCc2ccccc2)CC(=O)Nc2cc(Cl)ccc2C)cc1	.	i	i	.	.	.
CC(=O)c1nn(-c2cccc(Br)c2)cc1C(=O)c1ccccc1	-7%	i	i	?	?	?
O=C(Cc1ccccc1)NNc1c2ccccc2nc2ccccc12	-20%	i	i	-8%	-11%	-23%
COc1cc2c(cc1OC)CN(c1nc(-c3cccnc3)nc3ccccc13)CC2	6%	i	?	?	18µM*	18µM*
N#Cc1cc2c(nc1SCC(=O)Nc1sc3c(c1C#N)CCC3)CCCCC2	18µM*	i	i	0.82µM*	-4%	10%
Cc1nc(N2CCN(c3ccccn3)CC2)c2c(C)c(C(=O)N3CCN(c4ccccc4F)CC3)sc2n1	7%	?	21µM*	7.3µM*	-4%	-25%
CCN(CC)c1ccc(-c2nnc(SCC(=O)NCc3ccco3)n2CC)cc1	.	i	i	.	.	.
NNc1nc2c(-c3ccc(Cl)cc3)nnn2c2ccccc12	8.2µM*	i	i	5.8µM*	-2%	2%
COc1ccc(NC(=O)c2sc3nc[nH]c(=O)c3c2C)cc1OC	.	i	?	.	.	.
Cc1ccc(C(c2sc3nc(-c4ccco4)nn3c2O)N2CCN(c3ccc(F)cc3)CC2)cc1 (stereo not given)	.	i	i	.	.	.
SMILES	SW480 rereplic	KB-3-1 tox	KB-V1 MDR tox	MCF10A rereplic	HT1080 IDH1KD tx	HT1080NT lethal
Cc1ccc(Cl)cc1N1CCN(C(=O)c2cn(C3CCCCC3)c(=O)c3c2c2ccccc2n3C)CC1	.	i	i	.	.	.
N#CCSc1nc2ccccc2c2nc3ccccc3n12	-1%	i	?	9.2µM*	2%	-3%
CCn1ncc(CN2CCN(Cc3cccc(OC)c3)C(CCO)C2)c1C (stereo not given)	-5%	i	i	-7%	2%	14%
COc1ccc(-c2cc(NC(C)=O)c3ncc(-c4ccccc4)n3c2)cc1OC	.	i	i	.	-18%	?
Cc1cccn2c(Nc3ccc4c(c3)OCCO4)c(-c3ccc(Br)o3)nc12	.	i	?	.	.	.
CCCC(C)c1nc(C(N)=O)c2[nH]c(=O)n(-c3ccc(OC)c(OC)c3)c2n1 (stereo not given)	-40%	i	5.8µM*	0%	-3%	12%
Cc1ccc2nc(-c3ccc(NC(=O)C(F)(F)F)cc3)sc2c1	.	?	i	.	.	.
COc1ccccc1NC(=O)Cn1c(=O)n(CCCCCC(=O)NCc2ccccc2)c(=O)c2sccc21	.	i	i	.	.	.
O=C(NC(C(=O)N/N=C/c1c2ccccc2cc2ccccc12)c1n[nH]c(=O)c2ccccc12)c1ccccc1 (stereo not given)	8.2µM*	i	i	2.1µM*	-4%	-3%
Nc1cc([N+](=O)[O-])cc(N)c1N	.	i	i	.	.	.
CCC(=O)c1ccccc1OCCCN1CCC(Cc2ccccc2)CC1	29%	?	?	2%	?	18µM*
CCn1c(CNC(=O)c2ccccc2Cl)cc2ccccc21	3%	i	i	6%	0%	9%
Cc1ccc2c(c1)C(c1ccccc1)N(C(=O)CC(C)C)CC(=O)N2 (stereo not given)	-5%	i	i	-6%	0%	-9%
O=C(Cc1ccccc1F)N1CCN(S(=O)(=O)c2ccc(Cl)cc2)CC1	?	i	i	16µM*	-5%	-10%[9.24 µM]
CCOC(=O)C(=CNc1nc(-c2ccccc2)c(C(=O)Nc2ccc(-c3ccccc3)cc2)s1)C(=O)OCC	3.7µM*	i	i	9.2µM*	24%	14%
O=C(CN1CCCCCC1=O)N1CCN(S(=O)(=O)c2cccs2)CC1	154%	i	i	-1%	2%	9%
COc1ccc(OCC(=O)Nc2ccccc2N2CCN(C)CC2)cc1	-5%	i	i	0%	-2%	-8%
CC(C)CN1C(=O)c2ccc(C(=O)Nc3ccc(OCC(=O)O)cc3)cc2C1=O	-13%	i	i	2%	7%	13%
COc1ccc(CN(C(=O)CSc2nnc(-c3c[nH]c4ccccc34)o2)c2ccc(F)cc2)cc1OC	7%	?	15µM*	4.1µM*	?	?
CC(C)C(N)c1csc(NC(=O)Nc2cccc(Cl)c2)n1 (stereo not given)	.	i	i	.	?	23µM*
CCC1CCCCN1Cc1cn2c(-c3ccc(Br)cc3)nnc2s1 (stereo not given)	.	i	i	.	.	.
Cc1nc2cc(NCc3nc4ccccc4n3Cc3ccccc3)ccc2n1C	-4%	i	10µM*	?	?	?
COc1cc(C(=O)N/N=C/c2ccsc2C)cc(OC)c1OC	0.65µM*	0.65µM*	0.58µM*	?	0.58µM*	0.92µM*

Screens (PubChem)
